biological target: RUNX1 (UniProt Q01196); assay: RUNX1 binding intensity (PBM fluorescence), RUNX1 alone (arbitrary fluorescence units); higher = stronger binding; settings: RUNX1 concentration 2 nM; ETS1 concentration 0 nM
Description: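 Cooperative gcPBM on 36-bp genomic probes with neighbouring ETS1 and RUNX1 sites. Recombinant human RUNX1 (2 nM) was incubated alone or with ETS1 (25 nM) and detected with anti-RUNX1 antibody plus Alexa488 secondary. Values are medians over 4 replicate spots; the RUNX1+ETS1 data were normalised to the RUNX1-only data. The probes sit in constant array flanks that are not printed.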
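Further: Full-length recombinant human RUNX1 bound to double-stranded 36-bp genomic probes on a high-density microarray, scored as Alexa488 fluorescence per spot via anti-RUNX1 antibody, median of four replicate spots.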

Sequence of RUNX1 (Q01196 whole entry): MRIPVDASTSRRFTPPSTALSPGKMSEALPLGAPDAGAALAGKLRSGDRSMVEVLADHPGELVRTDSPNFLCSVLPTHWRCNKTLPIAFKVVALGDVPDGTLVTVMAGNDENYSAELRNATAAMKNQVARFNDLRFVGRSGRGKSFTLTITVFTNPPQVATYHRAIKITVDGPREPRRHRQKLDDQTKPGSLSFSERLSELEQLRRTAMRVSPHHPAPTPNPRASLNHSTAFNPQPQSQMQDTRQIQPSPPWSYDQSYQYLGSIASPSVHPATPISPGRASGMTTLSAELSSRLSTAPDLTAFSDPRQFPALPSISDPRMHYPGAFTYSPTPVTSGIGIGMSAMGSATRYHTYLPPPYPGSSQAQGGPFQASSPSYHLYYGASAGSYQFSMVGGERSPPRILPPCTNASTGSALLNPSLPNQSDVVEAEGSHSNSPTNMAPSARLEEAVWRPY

Sequence	RUNX1 binding intensity
CACTTCCCCCAGCCTCTCTTTTTAATACCACAATAG	3520
AATGATTACCTAACAGGAAAACCACATTGGTCATTT	1180
TAGCATGTGAGCTTCCTGTGGGTTTGTGCAGCCCCA	708
TTTGTTGTTCCGGGTGCGAGGCGGCCGCAGCTTCCA	1090
TCTTTAAAACCCGGAAGTTCCTGTGGTTCATACGCT	978
AAACAGGAAATCACAGCAGCGTTGCGGAGTGGAGCA	754
CGAAAGTGACCGGAAGTAACCGCCGGGCCAAGATGG	795
TGCTTAGCGGGAAGTGCTTACACCACAAAACAAGAC	726
TCCCGAGAGCCGGAAGCAGCCGCAGGCCCCGCCACA	778
TTCTGCTACATCCTGCCCACTCCCTGTGGCTTCCAC	1380
TTGTCACGTCCGGCACGCCGCGAACCGCAAGGAACC	1270
CTCTGCTTCCTGTCTTTGAATGCCTCTGTGGTTTTC	2080
CTCGCGATTCCTCTTCCGCTGCGGTCTCCTTAACAC	1290
CCTGACTTCCTCCTCCCCCTCCCGCCACAATTCCGC	1620
AACCTGCAGACTTCCTGCCATGTGACCACAGGGTCT	915
GTTGCAGGAAACGATGGGTTTTGTGGTATGAACTGC	829
AGCTTGACGAAGGCTTCCTGTGGTTTGGGTTGATGT	824
AAACCCTGAGTAATCGGAAGTGGTTAGGAGTGAGAG	816
ACCAGAAGCACTGCAGGATGTGGTATCAAGACGCCT	774
GGCTGTGCTTCAGGATGTGGTAATGCTTGGGAGGCG	780

Sequence	RUNX1 binding intensity
CATTTACAGAAAAGGAAACCGCAAGTTTGAGCAAGT	25200
ATGTTAACATCCTGCCATGAAAACCGCAAGAAGGGC	19000
TGACATTTCCGGCCCCACCTCGGCCCGCAGCGCCGC	955
CACCTCAGCTTCCTGTGTAGCTGGGACCACAGGCAT	827
GGCCTCGGCCACATCCGGGTTCCACCGCAGATTCGG	819
CAGTGGCTAAGGATCCGGTGTTGCGGTGATACATGA	804
GGATTAGAACTGCTTCCTCCTGTGGTTTACCAGAAA	923
GTGCTGAGCAGCTTCCCGTCTGCGGTGAAGACAGCC	1150
CTGAAACAGGAAACAGACAAAGCCACAAGGTTCGCA	746
TGCAGCCTATTTCCTCTAACCCGCAGATCCACTATG	1470
ACGTGATGGCAGTCTTCCTGCCCACAAGTTCTGGTC	1250
TGCTTTTCAGGTGCAGGAAGTGGTTTGCCTTTGCCC	788
TCCTATATACTTCCGTTTGCCTCGCGGTTTCTTTCT	2730
ACCTCAGGTACCGGAAGACCACAATTCCCAGGAGTC	965
GACACAAGACAGTTTCCGTCAGTGGTTAAGCCCTAA	845
GTGCAGACAGGAAATAGCTGCTCTGCGGCAGCCCGA	752
TCACTCTAACAGGATATTGTGGTTAACTATGTTGCC	2580
TGCATGCAACAGGAAGTGGGGTGTGGTTTGTTCTGG	760
GAGTCTACAGCGGAAGCCACCACATGCCCCACCCCC	904
CCTCGGTTCGGAAACGGCGAAAGCAAACCGCAAGGA	2260

— the supplement of paper PMC10681739
